These results are taken from PubChem BioAssay (NCATS).

Each structure is given as a SMILES string. Inconclusive results are not listed. Calls of active or inactive are those of the source. Calls come from the whole dose curve; as a rule, active = well fitted activation curve with a large enough effect; inconclusive = small, poorly fitted or top-dose-only effect; inactive = no such curve, though single readings can be large or run the other way.
Potency is the fitted concentration of half-maximal effect.

Cellular tumor antigen p53 (Homo sapiens), sequence (P04637 whole entry, looked up): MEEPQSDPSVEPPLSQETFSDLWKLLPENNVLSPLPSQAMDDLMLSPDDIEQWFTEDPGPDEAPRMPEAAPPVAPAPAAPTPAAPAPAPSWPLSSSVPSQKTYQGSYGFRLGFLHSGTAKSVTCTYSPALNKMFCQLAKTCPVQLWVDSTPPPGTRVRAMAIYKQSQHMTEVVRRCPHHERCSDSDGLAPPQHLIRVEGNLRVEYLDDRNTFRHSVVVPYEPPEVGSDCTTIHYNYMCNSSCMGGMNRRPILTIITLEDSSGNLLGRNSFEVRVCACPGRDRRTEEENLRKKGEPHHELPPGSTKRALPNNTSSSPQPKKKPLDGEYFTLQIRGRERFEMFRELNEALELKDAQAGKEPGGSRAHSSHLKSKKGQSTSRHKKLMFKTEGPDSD

The assay concerns the target Cellular tumor antigen p53 (Homo sapiens) (UniProt P04637). Description: Primary qHTS for small molecule compounds that upregulate eGFP-tagged delta133p53alpha (in N-terminal) cells. (AID 2060322).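 For activation: cells pre-induced with doxycycline then dosed without doxycycline; series mostly up to about 56 µM; 0% = DMSO vehicle and 100% = reference activator.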 Note: nearly all actives have a fitted effect of over 75% in size. The conditions noted are these: NCI-H358 eGFP-delta133p53alpha fluorescence, 24 h; activation: stronger effect = higher value. The procedure, abridged:
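NCI-H358 cells pre-induced 24 h with 10 ng/ml doxycycline for eGFP-delta133p53alpha, plated dox-free and exposed 24 h at 37C to titrated compounds. Fixed, Hoechst-stained; gated GFP peak intensity by laser scanning cytometry, normalized to DMSO (0%) and 57.5 uM 5-azacytidine (100%).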
In general terms: Quantitative high-throughput screening tests each substance at several concentrations.
Consider `OCc1ccccc1O`, for which the activation was -1.69% (inactive).

Turning to `CCOC(=O)C(=O)c1csc(NC=O)n1`, the activation is -16.4% (inactive).

With `O=C(Cn1ccnc1[N+](=O)[O-])NCc1ccccc1`, the activation was -10.9% (inactive). On the same count and under the same terms, then `NC(=O)Cc1cccc(C(=O)c2ccccc2)c1N`, with 9.6% (inactive). With `CN(C)CCOC(c1ccc(Cl)cc1)c1ccccn1` (stereo not given), the activation was 15.3% (inactive). In the case of `CCCCOC(=O)c1ccc(O)cc1`, the activation is -13% (inactive).

Turning to `O=C(NNC(=O)c1ccc(CNS(=O)(=O)c2ccc(F)c(Cl)c2)cc1)c1ccccc1`, the activation was 15.5% (inactive).

Consider `[O-][n+]1ccccc1SSc1cccc[n+]1[O-]`, for which the Potency is 0.379 µM (active). For `COC(=O)C1=CO[C@@H](O)[C@@H]2C(CO)=CC[C@@H]12`, the activation is 4.38% (inactive). With `COC(=O)/C=C\C(=O)OC`, the activation was -9.6% (inactive). Consider `N#CCC(=O)NN`, for which the activation was 15.9% (inactive). For the molecule `Cc1onc(-c2c(Cl)cccc2Cl)c1C(=O)Cl`, the activation is -15.3% (inactive). As for `COc1ccc(C(=O)NCc2ccc(OCCN(C)C)cc2)cc1OC`, the activation was -28.8% (inactive). The same measure, in the same setting: then `CCC(=O)O[C@H]1[C@H](O[C@@H]2[C@@H](C)[C@H](O[C@H]3C[C@@](C)(OC)[C@@H](O)[C@H](C)O3)[C@@H](C)C(=O)O[C@H](CC)[C@@](C)(O)[C@H](O)[C@@H](C)C(=O)[C@H](C)C[C@@]2(C)O)O[C@H](C)C[C@@H]1N(C)C`, with 0.837% (inactive); and `CCOC(=O)c1ccc(N)cc1`, with 8.37% (inactive); and `Oc1cccc(-c2c3nc(c(-c4cccc(O)c4)c4ccc([nH]4)c(-c4cccc(O)c4)c4nc(c(-c5cccc(O)c5)c5ccc2[nH]5)CC4)C=C3)c1`, with 25.9% (inactive). As for `CCOC(=O)C(C#N)=C(c1ccccc1)c1ccccc1`, the activation was -3.35% (inactive). In the case of `COCC(=O)Nc1c(I)c(C(=O)NCC(O)CO)c(I)c(C(=O)N(C)CC(O)CO)c1I` (stereo not given), the activation is -4.18% (inactive). Take `CCOCCn1c(C2CCN(CCc3ccc(C(C)(C)C(=O)O)cc3)CC2)nc2ccccc21`: the activation was -6.69% (inactive). Take `c1ccc2sc(SN3CCOCC3)nc2c1`: the activation is 8.37% (inactive). Turning to `O=C1c2ccccc2C(=O)c2c1ccc(O)c2O`, the activation was -14.2% (inactive).

Turning to `N=C(N)c1ccc(OCCCOc2ccc(C(=N)N)cc2)cc1`, the activation is -15.9% (inactive). Still for that read-out and setting: then `CC(C)(C)c1[nH]cnc1C=c1[nH]c(=O)c(=Cc2ccccc2)[nH]c1=O`, with -1.26% (inactive); and `O=C(O)CCCc1ccccc1`, with 20.9% (inactive); and `CC(C)n1c(C=C[C@H](O)C[C@H](O)CC(=O)O)c(-c2ccc(F)cc2)c2ccccc21`, with -24.6% (inactive). In the case of `CCN1/C(=C/C=C/c2sc3ccccc3[n+]2CC)Sc2ccccc21`, the Potency was 16.9 µM (active). For `Cc1cccc(C)c1NC(=O)c1ccc(N)cc1`, the activation is -2.82% (inactive). As for `O=C1NC(=O)C(=Cc2cccc(C(F)(F)F)c2)S1`, the activation was 2.49% (inactive). In the case of `Cc1c(C)c2c(c(C)c1OC(=O)CCC(=O)OCCO)CC[C@@](C)(CCC[C@H](C)CCC[C@H](C)CCCC(C)C)O2`, the activation is -20.9% (inactive).

Turning to `Cc1ccnc(NS(=O)(=O)c2ccc(N)cc2)n1`, the activation is -10.9% (inactive).

With `CCN[C@H]1CN(CCCOC)S(=O)(=O)c2sc(S(N)(=O)=O)cc21`, the activation was 13% (inactive). Take `O=C1Nc2cc(Cl)ccc2Oc2ccccc21`: the activation was -1.69% (inactive). `O=C1OCCN1/N=C/c1ccc([N+](=O)[O-])o1`: the activation is -3.35% (inactive). For `CC(=O)NCc1c(I)c(NC(C)=O)c(I)c(C(=O)O)c1I`, the activation was 16.4% (inactive).

For the molecule `O=C(Nc1ncc([N+](=O)[O-])s1)c1cccs1`, the activation was 10% (inactive). `CCOC(N)=O`: the activation is -2.82% (inactive). Consider `CN(C)CC/C=C1\c2ccccc2Sc2ccc(Cl)cc21`, for which the activation was 0% (inactive). Same read-out and setting: then `Cc1c(N)cccc1C(F)(F)F`, with -19.8% (inactive); and `C=CCN1C[C@H](C(=O)N(CCCN(C)C)C(=O)NCC)C[C@@H]2c3cccc4[nH]cc(c34)C[C@H]21`, with -8.37% (inactive); and `COC(=O)c1cc(S(N)(=O)=O)ccc1OC`, with -3.95% (inactive).
